Data on 88 molecules can be found in PubChem BioAssay AID463173 (ICCB-Longwood Screening Facility, Harvard Medical School, 2010).

Screen size: about 52,000 compounds; about 4,300 (8.3%) were called active. Cut-off read from the data, not from the text of the source: active = survival mostly below about 52% (no sharp cut-off); inactive = mostly above about 56%. The full list was thinned out, with actives kept by preference.

For the experiment, the system named is DeltatarO mutant. As to the kind of experiment: growth inhibition of S. aureus wild type versus tarO mutant, primary screen, teichoic acid synthesis inhibitors, RN4220, OD600 (AID 463173). Conditions: OD600, 18 h, hits give low values, screened at 18.75 µg/mL (by protocol).
Consider `O=C(Oc1ccccc1-c1nc(-c2ccccc2)no1)c1ccccc1`, for which the survival is 85% (inactive). The figure for `CCc1ccc(C(=O)c2cn(CC(=O)Nc3ccc(Cl)cc3)c3cc4c(cc3c2=O)OCO4)cc1` is 146% (inactive); for `CCOC(=O)c1ccccc1NC(=O)N(C)CCc1c(C)nn(CC)c1C` it is 78% (inactive); for `COc1ccc(NC(=O)CN2C(=O)C(c3ccccc3)=NC23CCC(C)CC3)cc1Cl` (stereo not drawn) it is 73% (inactive). The figure for `Cc1ccc(NC(=O)CN2C(=O)CCSc3ccc(S(=O)(=O)N4CCCC4)cc32)cc1` is 86% (inactive); for `COc1ccccc1N1CCN(C(=O)c2ccc3c(c2)CCN3S(=O)(=O)c2ccccc2)CC1` it is 62% (inactive); for `Cc1ccc(-n2nc(C(=O)Nc3ccc(C)c(F)c3)c3c4ccccc4n(C)c3c2=O)cc1` it is 92% (inactive). Turning to `Cc1ccccc1Nc1c(-c2ccc(O)cc2)nc2c(C)cccn12`, the survival was 72% (inactive). As for `COc1cccc(C(=O)Nc2cccc(C(=O)OCc3cc(=O)n4nc(C(C)C)sc4n3)c2)c1`, the figure is 101% (inactive); as for `Cc1ccc(-c2nc3c(C)cccn3c2Nc2ccccc2C)s1`, 0% (active); as for `Cc1ccccc1CNC(=O)c1nn(-c2ccccc2F)nc1CO`, 85% (inactive). On to `COc1ccc(C(=O)NCC(c2ccco2)S(=O)(=O)c2cccs2)cc1` (stereo not drawn), for which the survival was 100% (inactive). Consider `COC(=O)CN1C(C(=O)c2ccccc2)=C(OC(=O)c2ccccc2)c2ccccc2S1(=O)=O`, for which the survival is 49% (inactive). Consider `C=C(C)CSc1nc2sc3c(c2c(=O)n1-c1ccccc1)CC(C(C)C)OC3` (stereo not drawn), for which the survival is 76% (inactive). `O=C(O)CCCc1nc2ccccc2s1`: the survival was 75% (inactive). For `CCN(CC)S(=O)(=O)c1ccc2oc(C(=O)Nc3ccc(Br)cc3F)c(C)c2c1`, the survival was 69% (inactive). The figure for `CCOc1ccc(C(=O)Nc2ccc(-c3nc4cc(CC)ccc4o3)cc2)cc1` is 61% (inactive); for `CCCOc1ccc(-c2nonc2NC(=O)c2cc(OC)c(OC)c(OC)c2)cc1OCCC` it is 84% (inactive); for `CCc1cccc(CC)c1NC(=O)c1c(C)oc2ccc(O)c(CN3CCCC3)c12` it is 113% (inactive).

For the molecule `COC(=O)c1cc(S(=O)(=O)N2CCN(c3cc(Cl)ccc3C)CC2)c[nH]1`, the survival was 12% (active). As for `O=C(Nc1nnc(S(=O)(=O)N2CCCc3ccccc32)s1)c1ccccc1Cl`, the figure is 28% (active); as for `COc1ccc(Nc2nnc(-c3cc4c(ccc5ccccc54)oc3=O)s2)cc1`, 82% (inactive). As for `CNC(=O)c1ccc(CSc2nc3cccnc3n2Cc2cccc(F)c2)cc1`, the survival was 118% (inactive).

For the molecule `COc1cc(NC(=O)CSc2nc(C)c(C(=O)Nc3ccccc3)c(-c3ccc(OC)c(OC)c3)c2C#N)c(OC)cc1Cl`, the survival is 61% (inactive).

On to `CCOC(=O)c1ccc(-c2ccc(/C=C(\C#N)c3nc4ccc(C)cc4[nH]3)o2)cc1`, for which the survival was 32% (active). The figure for `O=C(Cn1ncc2c3ccccc3n(Cc3ccccc3)c2c1=O)NCc1ccccc1` is 93% (inactive).

On to `CCOc1ccccc1NC(=O)C(C)Sc1cc(-c2ccccc2)nc(C)n1` (stereo not drawn), for which the survival was 59% (inactive). Regarding `CCN1CCN(CCCNC(=O)Cn2nc(C)n3c(cc4cc(C)ccc43)c2=O)CC1`, the survival was 98% (inactive). Take `O=C(NCc1ccccc1)c1ccc2c(c1)sc1nc(-c3ccc(F)cc3)cn12`: the survival was 101% (inactive). The figure for `COc1ccc(C2C(=O)N(C3CCC(C)CC3)CC(=O)N2CCC2=CCCCC2)cc1OC` (stereo not drawn) is -1% (active); for `Cc1nc(N2CCCC2)c2c(C(=O)Nc3ccc(Br)cc3F)c(C)oc2n1` it is 25% (active); for `C#CCOc1ccc(C2C(C(=O)OC)=C(C)NC3=C2C(=O)c2ccccc23)cc1OCC` (stereo not drawn) it is 167% (inactive). `CCn1c(SCc2ccccc2C)nc(=O)c2c(C(=O)OC)cc(C3CC3)nc21`: the survival is 71% (inactive).

Consider `Cc1ccc(NS(=O)(=O)c2ccc(-c3cc(C)no3)cc2)c(Br)c1`, for which the survival is 75% (inactive). In the case of `COc1cccc(N2CCN(Cc3cc(=O)oc4cc(C)ccc34)CC2)c1`, the survival is 70% (inactive). `Cc1ccc2c(c1)c1c3n2CCN(C(=O)c2ccc(C(F)(F)F)cc2)C3CCC1` (stereo not drawn): the survival was 44% (inactive). On to `Cc1ccc(Cl)cc1N1CCN(C(=O)C2CCN(Cc3nc(-c4ccc(Cl)cc4)oc3C)CC2)CC1`, for which the survival is -9% (active).

For the molecule `CCC(=O)c1cc2c(cc1NC(=O)c1cccc(Cl)c1)OCCO2`, the survival is 105% (inactive). For `O=C1/C(=C/C2=Cc3ccccc3OC2)SC(=S)N1C1CCS(=O)(=O)C1` (stereo not drawn), the survival was 44% (active). As to `Oc1c(C(c2ccccc2)N2CCCC2)sc2nc(-c3ccco3)nn12` (stereo not drawn), the survival was 0% (active). As for `COC(=O)c1ccc(OC)c(CN2CCCN(Cc3ccc(C)cc3)S2(=O)=O)c1`, the figure is 20% (active). Regarding `COc1ccc(C2C3C(=O)N(c4ccccc4)C(=O)C3ON2c2ccccc2)cc1` (stereo not drawn), the survival was 106% (inactive). As for `COc1ccc(NC(=O)CC2NCCNC2=O)c(OC)c1` (stereo not drawn), the figure is 77% (inactive); as for `Fc1ccc(C(Nc2ccccc2Cl)c2nnc(-c3ccccc3Cl)o2)cc1` (stereo not drawn), 83% (inactive); as for `Cc1ccc(-c2csc(-c3nc(-c4ccc(Br)s4)cs3)n2)cc1`, 82% (inactive). The figure for `CCc1cccc(NC(=O)CSc2n[nH]c(-c3ccccc3Cl)n2)c1` is 66% (inactive); for `COc1cc(NC(=O)c2ccc3c(Cl)c4c(nc3c2)CCC4)cc(OC)c1OC` it is 62% (inactive); for `Cc1cccc(C)c1NC(=O)Cn1cc(S(=O)(=O)Cc2ccc(F)cc2)c2ccccc21` it is 78% (inactive). As for `CC1=C(C(=O)Nc2ccc(C)cc2C)C(c2ccc(Br)cc2)n2ncc(C(=O)Nc3cccc(C)c3)c2N1` (stereo not drawn), the figure is 128% (inactive); as for `CCOC(=O)c1cnc2ccc(OC)cc2c1NCCc1ccc(OC)c(OC)c1`, 65% (inactive). As to `Cc1cc(C)c(Cn2c3ccccc3c3cnn(CC(=O)NCCc4ccccc4)c(=O)c32)c(C)c1`, the survival is 133% (inactive).

In the case of `Cc1ccc(NC(=O)c2nc(S(=O)(=O)Cc3cccc(C)c3)ncc2Cl)cc1`, the survival is -3% (active). The figure for `Cc1cc(-c2ccccc2)n2ncc(C#N)c2n1` is 96% (inactive). As for `CCc1ccc(CNC(=O)c2c3c(nc4ccccc24)C(=O)N(C2CCCCC2)C3)cc1`, the figure is 37% (active). As for `COc1cccc(NC(=O)CC2Nc3cc(C)c(C)cc3NC2=O)c1` (stereo not drawn), the figure is 89% (inactive); as for `CCC(Cn1nnc2ccccc2c1=O)NC(=O)Nc1cccc(C)c1C` (stereo not drawn), 55% (inactive); as for `Cc1ccccc1NC(=O)c1c(NC(=O)C(F)(F)F)sc2c1CCCCC2`, -3% (active). On to `COc1ccc(NC(=O)c2oc3c(c2C)-c2nn(Cc4c(F)cccc4Cl)cc2CC3)c(OC)c1`, for which the survival is 72% (inactive). The figure for `COc1ccc(NC(=O)Cn2c(SCc3ccc(F)cc3)nc3cccnc32)cc1OC` is 74% (inactive). In the case of `O=C(NCCCN1CCN(c2ccccc2F)CC1)c1ccc2nc(Cc3ccccc3)oc2c1`, the survival is 46% (active). With `CCOC(=O)c1c(NC(=O)C2c3ccccc3Oc3ccccc32)sc(C)c1C`, the survival is 12% (active). Regarding `COc1cc(C(CC(=O)NCCC(C)C)N2Cc3ccccc3C2=O)cc(OC)c1OC` (stereo not drawn), the survival was 94% (inactive). The figure for `Cc1ccc(CNC(=O)c2cnn3c(C)c(Cc4c(F)cccc4Cl)c(C)nc23)cc1` is 70% (inactive); for `COc1ccccc1Nc1c2c(nc3ccc(NC(=O)/C=C/c4cccc(OC)c4OC)cc13)CCCC2` it is 74% (inactive); for `Cc1c(C(=O)N(C)C)sc2c1c(=O)n(-c1ccc(F)cc1)c(=O)n2Cc1ccccc1C#N` it is 76% (inactive). As for `CCCCOc1ccc(C(=O)Nc2sc3c(c2C(=O)OCC)CCCCC3)cc1`, the figure is 50% (inactive); as for `Cc1cc2oc(=O)c(CC(=O)O)c(C)c2c2occ(-c3ccc(F)cc3)c12`, 49% (inactive); as for `CC(Nc1ccc(-c2nc(-c3ccncc3)no2)cc1[N+](=O)[O-])c1ccccc1` (stereo not drawn), 42% (active). As to `CCc1nn(CC(=O)Nc2ccc(N(CC)CC)cc2C)c(=O)c2cc3sccc3n12`, the survival was 77% (inactive). The figure for `COc1ccc(C2C(=O)N(C3CCC(C)CC3)CC(=O)N2Cc2ccc(C)cc2)cc1OC` (stereo not drawn) is 86% (inactive); for `CCc1ccc(NC(=O)c2cnn3c(C(F)F)cc(C)nc23)cc1` it is 96% (inactive); for `Cc1cc(C)c(NC(=O)Cn2nnc(C(=O)Nc3ccc(F)cc3F)c2N)c(C)c1` it is 81% (inactive). The figure for `CCCCN(C)C(=O)CN1C(=O)c2cccnc2Oc2ccc(Cl)cc21` is 89% (inactive). Take `COc1ccc(OCC(=O)Nc2nnc(S(=O)(=O)N3CCc4ccccc43)s2)cc1`: the survival is 70% (inactive). In the case of `CCOc1ccc(N2CC(c3nc4ccccc4n3CCCOc3ccccc3OC)CC2=O)cc1` (stereo not drawn), the survival was 81% (inactive).

`COc1ccc(N2CCN(C(=O)c3nn(-c4ccc(C)cc4)c(=O)n(C)c3=O)CC2)cc1`: the survival was 71% (inactive). As for `CC(C)(SC1CC(=O)N(c2ccccc2)C1=O)C(N)C(=O)O` (stereo not drawn), the survival was 98% (inactive). For the molecule `Cc1ccc(C)c(CN2C(=O)c3ccccc3S(=O)(=O)c3ccc(C(=O)Nc4ccccc4C(F)(F)F)cc32)c1`, the survival was 84% (inactive).

Regarding `COC(=O)c1scc(-c2ccc(C)cc2)c1S(=O)(=O)N1CCN(c2ccc(F)cc2)CC1`, the survival was -4% (active). For the molecule `Cc1ccccc1OCCn1cc(C(=O)c2ccco2)c2ccccc21`, the survival was 44% (inactive). The figure for `Cc1ccc2[nH]c(=O)c(CN(C(=O)c3cccc(Cl)c3)C(C)(C)C)cc2c1` is 94% (inactive); for `COc1ccc(-n2c(SCCC(C)C)nc3sc4c(c3c2=O)CC(C(C)C)OC4)cc1` (stereo not drawn) it is 30% (active); for `CCC(Oc1ccccc1)C(=O)Nc1nccs1` (stereo not drawn) it is 79% (inactive). The figure for `CCCCN1C(=O)C(O)(CC(=O)c2ccc(C(C)(C)C)cc2)c2ccccc21` (stereo not drawn) is 28% (inactive). As for `O=C(O)c1cccc(Nc2ncnc3ccc(Br)cc23)c1`, the figure is 119% (inactive).

Turning to `CC1(C)CC(=O)C(C=NCc2ccccc2)=C(O)C1`, the survival was 95% (inactive). With `CCCCOC(=O)c1ccc(NS(=O)(=O)c2c(C)nc3scc(C)n3c2=O)cc1`, the survival was 43% (active). As for `CCn1c(SCC(=O)c2ccc([N+](=O)[O-])cc2)nnc1-c1ccc(Cl)cc1`, the survival was 70% (inactive).
